Experimental data as given in paper PMC7862700, “An all-to-all approach to the identification of sequence-specific readers for epigenetic DNA modifications on cytosine”.

Experiments:
Test in all cases: DAPPL (digital affinity profiling via proximity ligation, sequencing); 10 mM Tris-HCl pH 7.5, 50 mM NaCl, 1 mM DTT, 4% glycerol, room temperature, 30 min; GST-TFs on glutathione beads, 16-mer random dsDNA library, 0.1% formaldehyde crosslink after washing; high values mean tight binding
Conditions in all cases: protein: recombinant; tags: N-terminal GST; dsDNA, one strand shown
ELF1 = ELF1 (Homo sapiens, UniProt P32519 1-619)
Outline: (§1)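 A tag-only sample was pooled with DNA-barcoded human transcription factors that had been expressed in yeast as GST fusions and captured on glutathione beads. The pools were incubated for 30 min at room temperature with 200 nmole of a random double-stranded 16-mer DNA library in Tris/NaCl/DTT/glycerol buffer, then washed, crosslinked with 0.1% formaldehyde, proximity-ligated (BsaI/T4 ligase, 1 h, 37 °C), PCR-amplified and sequenced on an Illumina NextSeq500. Binding signal is each hexamer's read frequency for a factor divided by its frequency for the tag-only sample.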

SPIC = target: T1, SPIC (Homo sapiens, UniProt Q8N5J4 1-248)
T1 sequence: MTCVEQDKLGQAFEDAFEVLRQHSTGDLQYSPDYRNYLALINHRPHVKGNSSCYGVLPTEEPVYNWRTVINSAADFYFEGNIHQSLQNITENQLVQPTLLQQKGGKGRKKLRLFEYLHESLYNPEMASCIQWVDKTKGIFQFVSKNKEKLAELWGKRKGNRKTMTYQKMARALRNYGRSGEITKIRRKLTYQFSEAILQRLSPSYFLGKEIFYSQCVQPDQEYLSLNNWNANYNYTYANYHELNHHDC
Outline: as §1

ELK4 = target: T2, ELK4 (Homo sapiens, UniProt P28324-2 1-405)
T2 sequence: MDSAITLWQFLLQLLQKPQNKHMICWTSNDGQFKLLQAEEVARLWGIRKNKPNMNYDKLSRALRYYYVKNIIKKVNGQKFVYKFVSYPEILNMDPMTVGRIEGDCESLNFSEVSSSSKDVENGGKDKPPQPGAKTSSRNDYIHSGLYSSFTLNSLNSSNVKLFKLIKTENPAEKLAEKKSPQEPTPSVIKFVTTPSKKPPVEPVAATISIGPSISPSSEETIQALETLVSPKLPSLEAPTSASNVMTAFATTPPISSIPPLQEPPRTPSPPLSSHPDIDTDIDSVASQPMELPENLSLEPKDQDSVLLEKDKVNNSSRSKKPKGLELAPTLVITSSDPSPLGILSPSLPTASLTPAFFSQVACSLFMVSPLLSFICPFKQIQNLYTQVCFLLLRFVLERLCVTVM
Outline: as §1

ETV2 = target: T3, ETV2 (Homo sapiens, UniProt O00321 1-342)
T3 sequence: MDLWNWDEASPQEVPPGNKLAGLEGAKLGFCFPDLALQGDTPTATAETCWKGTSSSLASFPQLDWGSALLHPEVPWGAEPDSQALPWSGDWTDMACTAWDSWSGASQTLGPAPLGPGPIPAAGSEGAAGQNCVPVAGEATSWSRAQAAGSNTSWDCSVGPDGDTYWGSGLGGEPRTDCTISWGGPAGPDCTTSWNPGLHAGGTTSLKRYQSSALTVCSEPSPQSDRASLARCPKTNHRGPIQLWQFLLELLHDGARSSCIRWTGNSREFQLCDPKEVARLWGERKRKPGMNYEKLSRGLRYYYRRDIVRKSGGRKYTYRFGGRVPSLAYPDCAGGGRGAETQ
Outline: as §1

ERF = target: T4, ERF (Homo sapiens, UniProt P50548 1-548)
T4 sequence: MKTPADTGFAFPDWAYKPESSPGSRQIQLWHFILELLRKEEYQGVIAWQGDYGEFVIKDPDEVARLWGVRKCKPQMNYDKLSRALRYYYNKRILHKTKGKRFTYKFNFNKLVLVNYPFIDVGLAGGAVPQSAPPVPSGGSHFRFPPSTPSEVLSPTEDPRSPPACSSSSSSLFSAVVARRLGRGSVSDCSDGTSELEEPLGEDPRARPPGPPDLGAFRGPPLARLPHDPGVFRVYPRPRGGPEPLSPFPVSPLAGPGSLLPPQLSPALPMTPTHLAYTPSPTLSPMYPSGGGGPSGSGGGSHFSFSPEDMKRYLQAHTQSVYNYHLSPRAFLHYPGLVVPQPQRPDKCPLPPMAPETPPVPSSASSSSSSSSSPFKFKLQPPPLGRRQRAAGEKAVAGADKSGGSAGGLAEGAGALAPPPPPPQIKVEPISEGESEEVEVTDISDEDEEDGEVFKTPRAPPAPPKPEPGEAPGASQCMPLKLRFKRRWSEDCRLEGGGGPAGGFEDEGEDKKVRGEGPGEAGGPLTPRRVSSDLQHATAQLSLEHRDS
Outline: as §1

ELK1 = target: T5, ELK1 (Homo sapiens, UniProt P19419 1-428)
T5 sequence: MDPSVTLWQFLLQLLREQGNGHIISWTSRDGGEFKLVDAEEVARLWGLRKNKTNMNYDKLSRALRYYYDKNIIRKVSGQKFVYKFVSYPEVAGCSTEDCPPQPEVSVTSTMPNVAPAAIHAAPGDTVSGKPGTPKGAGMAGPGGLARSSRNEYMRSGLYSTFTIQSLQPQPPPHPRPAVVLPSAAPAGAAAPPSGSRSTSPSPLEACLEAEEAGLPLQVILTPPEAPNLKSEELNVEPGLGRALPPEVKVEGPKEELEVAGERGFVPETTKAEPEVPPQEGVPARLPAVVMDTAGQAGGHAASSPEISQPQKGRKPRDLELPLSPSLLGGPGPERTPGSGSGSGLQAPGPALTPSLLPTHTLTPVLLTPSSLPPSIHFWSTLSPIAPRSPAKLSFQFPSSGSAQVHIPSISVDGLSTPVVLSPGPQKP
Outline: as §1

ETV7 = target: T6, ETV7 (Homo sapiens, UniProt Q9Y603 1-341)
T6 sequence: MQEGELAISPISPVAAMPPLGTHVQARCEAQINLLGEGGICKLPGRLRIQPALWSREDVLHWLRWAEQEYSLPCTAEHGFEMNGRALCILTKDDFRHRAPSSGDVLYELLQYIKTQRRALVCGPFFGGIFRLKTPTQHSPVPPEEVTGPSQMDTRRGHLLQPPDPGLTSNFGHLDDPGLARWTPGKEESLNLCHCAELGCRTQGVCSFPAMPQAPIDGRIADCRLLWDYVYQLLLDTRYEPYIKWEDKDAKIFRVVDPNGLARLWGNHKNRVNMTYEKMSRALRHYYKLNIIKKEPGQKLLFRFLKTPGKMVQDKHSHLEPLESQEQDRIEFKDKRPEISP
Outline: as §1

SPIB = SPIB (Homo sapiens, UniProt Q01892 1-262)
Outline: as §1

CRX = CRX (Homo sapiens, UniProt O43186 1-299)
Outline: as §1

ERG = target: T7, ERG (Homo sapiens, UniProt P11308 1-479)
T7 sequence: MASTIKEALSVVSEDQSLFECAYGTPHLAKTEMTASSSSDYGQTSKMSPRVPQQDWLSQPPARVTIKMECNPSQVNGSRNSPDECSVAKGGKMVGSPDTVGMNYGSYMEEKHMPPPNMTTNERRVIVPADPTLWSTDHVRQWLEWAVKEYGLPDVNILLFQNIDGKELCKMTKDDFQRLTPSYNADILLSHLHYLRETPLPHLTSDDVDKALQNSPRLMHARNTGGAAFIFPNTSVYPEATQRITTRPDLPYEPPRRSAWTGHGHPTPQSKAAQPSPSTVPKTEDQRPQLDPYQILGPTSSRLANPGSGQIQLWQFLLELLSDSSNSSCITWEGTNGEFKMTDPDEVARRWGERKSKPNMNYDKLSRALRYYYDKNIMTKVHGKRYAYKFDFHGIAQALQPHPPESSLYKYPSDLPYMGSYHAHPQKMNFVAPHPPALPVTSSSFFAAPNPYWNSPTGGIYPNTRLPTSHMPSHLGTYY
Outline: as §1

SPI1 = SPI1 (Homo sapiens, UniProt P17947 1-270)
Outline: as §1

ELK3 = target: T8, ELK3 (Homo sapiens, UniProt P41970 1-407)
T8 sequence: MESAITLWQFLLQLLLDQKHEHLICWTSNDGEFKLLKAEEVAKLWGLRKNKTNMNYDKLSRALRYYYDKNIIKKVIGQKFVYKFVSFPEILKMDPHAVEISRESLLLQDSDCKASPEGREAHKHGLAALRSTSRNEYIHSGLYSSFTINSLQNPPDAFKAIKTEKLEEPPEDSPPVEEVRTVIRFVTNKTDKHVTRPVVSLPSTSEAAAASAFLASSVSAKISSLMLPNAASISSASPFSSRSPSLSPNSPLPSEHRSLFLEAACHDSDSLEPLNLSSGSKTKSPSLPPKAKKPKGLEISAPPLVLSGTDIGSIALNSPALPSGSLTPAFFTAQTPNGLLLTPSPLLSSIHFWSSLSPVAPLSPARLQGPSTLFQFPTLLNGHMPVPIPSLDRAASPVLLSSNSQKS
Outline: as §1

ETS2 = target: T9, ETS2 (Homo sapiens, UniProt P15036 1-469)
T9 sequence: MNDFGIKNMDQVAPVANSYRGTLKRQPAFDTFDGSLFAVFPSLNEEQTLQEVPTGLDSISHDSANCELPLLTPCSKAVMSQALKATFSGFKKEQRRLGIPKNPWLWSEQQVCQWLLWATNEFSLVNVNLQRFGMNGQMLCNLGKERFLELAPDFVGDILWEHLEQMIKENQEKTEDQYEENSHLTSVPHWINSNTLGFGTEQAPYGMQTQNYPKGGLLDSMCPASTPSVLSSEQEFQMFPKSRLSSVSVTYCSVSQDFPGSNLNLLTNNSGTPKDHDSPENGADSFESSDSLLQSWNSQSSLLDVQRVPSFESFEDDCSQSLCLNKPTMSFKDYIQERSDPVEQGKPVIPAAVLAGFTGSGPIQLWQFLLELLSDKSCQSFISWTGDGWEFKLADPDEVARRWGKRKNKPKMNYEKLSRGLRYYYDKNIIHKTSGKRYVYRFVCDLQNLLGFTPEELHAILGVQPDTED
Outline: as §1

Sequence of SPIB (Q01892 whole entry): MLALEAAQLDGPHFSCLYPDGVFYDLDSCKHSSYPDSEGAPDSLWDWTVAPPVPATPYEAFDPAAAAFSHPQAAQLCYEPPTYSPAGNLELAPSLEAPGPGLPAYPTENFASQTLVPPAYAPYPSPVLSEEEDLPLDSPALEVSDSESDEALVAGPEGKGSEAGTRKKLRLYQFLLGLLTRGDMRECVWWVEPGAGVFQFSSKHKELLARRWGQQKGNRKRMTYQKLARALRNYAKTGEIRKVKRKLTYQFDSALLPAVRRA
Sequence of CRX (O43186 whole entry): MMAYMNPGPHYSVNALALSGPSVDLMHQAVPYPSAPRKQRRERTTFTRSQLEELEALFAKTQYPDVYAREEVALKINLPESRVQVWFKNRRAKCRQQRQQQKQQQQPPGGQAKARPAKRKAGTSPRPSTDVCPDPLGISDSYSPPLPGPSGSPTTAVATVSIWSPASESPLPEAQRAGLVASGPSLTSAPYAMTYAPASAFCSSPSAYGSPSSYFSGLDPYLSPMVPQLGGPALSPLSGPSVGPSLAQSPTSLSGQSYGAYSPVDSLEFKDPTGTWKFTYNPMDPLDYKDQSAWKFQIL
Sequence of ELF1 (P32519 whole entry, the tested form may be a part): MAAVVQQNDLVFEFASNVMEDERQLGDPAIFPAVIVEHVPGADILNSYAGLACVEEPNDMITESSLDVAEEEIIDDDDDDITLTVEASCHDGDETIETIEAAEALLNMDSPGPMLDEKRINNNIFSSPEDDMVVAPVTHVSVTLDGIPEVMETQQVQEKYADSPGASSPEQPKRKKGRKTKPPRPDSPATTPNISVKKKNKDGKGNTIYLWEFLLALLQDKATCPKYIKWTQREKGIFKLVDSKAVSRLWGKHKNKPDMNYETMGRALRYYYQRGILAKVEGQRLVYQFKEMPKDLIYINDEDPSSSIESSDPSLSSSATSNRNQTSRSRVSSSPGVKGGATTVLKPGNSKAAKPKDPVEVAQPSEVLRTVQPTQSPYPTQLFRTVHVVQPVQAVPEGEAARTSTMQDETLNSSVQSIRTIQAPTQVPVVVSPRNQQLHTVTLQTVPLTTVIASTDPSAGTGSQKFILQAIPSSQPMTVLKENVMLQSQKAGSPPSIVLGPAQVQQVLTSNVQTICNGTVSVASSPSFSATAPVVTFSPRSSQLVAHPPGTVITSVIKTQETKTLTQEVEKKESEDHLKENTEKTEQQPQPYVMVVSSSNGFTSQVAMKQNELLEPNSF

**Q.** Which results are given for CGCTGT?
**A.** binding signal (ELF1): 1.01 fold enrichment (6-mer frequency, TF over GST control); binding signal (SPIC): 1.1 fold enrichment (6-mer frequency, TF over GST control); binding signal (ELK4): 1.04 fold enrichment (6-mer frequency, TF over GST control); binding signal (ETV2): 1.01 fold enrichment (6-mer frequency, TF over GST control); binding signal (ERF): 1.12 fold enrichment (6-mer frequency, TF over GST control)

**Q.** Which binding signal (ELK1) does the source give for GACATG here?
**A.** 1.01 fold enrichment (6-mer frequency, TF over GST control)

**Q.** And the binding signal (SPIC)?
**A.** 1.1 fold enrichment (6-mer frequency, TF over GST control)

**Q.** What about the binding signal (ETV7) of the same sequence?
**A.** 1.03 fold enrichment (6-mer frequency, TF over GST control)

**Q.** How did the binding signal (SPIC) turn out when GTGCCG was run?
**A.** 1.03 fold enrichment (6-mer frequency, TF over GST control)

**Q.** And the binding signal (ETV2)?
**A.** 1.01 fold enrichment (6-mer frequency, TF over GST control)

**Q.** Which binding signal (SPIB) does the source give for GCAGAT here?
**A.** 1.02 fold enrichment (6-mer frequency, TF over GST control)

**Q.** What about the binding signal (SPIC) of the same sequence?
**A.** 1 fold enrichment (6-mer frequency, TF over GST control)

**Q.** What about the binding signal (ELK4) of the same sequence?
**A.** 1.04 fold enrichment (6-mer frequency, TF over GST control)

**Q.** What about the binding signal (ETV2) of the same sequence?
**A.** 1.17 fold enrichment (6-mer frequency, TF over GST control)

**Q.** And the binding signal (CRX)?
**A.** 1.21 fold enrichment (6-mer frequency, TF over GST control)

**Q.** With TGCAGG as the sequence, how does the binding signal (ERG) read?
**A.** 1.01 fold enrichment (6-mer frequency, TF over GST control)

**Q.** And the binding signal (SPI1)?
**A.** 1.03 fold enrichment (6-mer frequency, TF over GST control)

**Q.** What about the binding signal (SPIB) of the same sequence?
**A.** 1.07 fold enrichment (6-mer frequency, TF over GST control)

**Q.** What about the binding signal (ELK3) of the same sequence?
**A.** 1.03 fold enrichment (6-mer frequency, TF over GST control)

**Q.** What about the binding signal (SPIC) of the same sequence?
**A.** 1.01 fold enrichment (6-mer frequency, TF over GST control)

**Q.** What about the binding signal (ETV2) of the same sequence?
**A.** 1.03 fold enrichment (6-mer frequency, TF over GST control)

**Q.** What about the binding signal (ERF) of the same sequence?
**A.** 1.01 fold enrichment (6-mer frequency, TF over GST control)

**Q.** What about the binding signal (ETS2) of the same sequence?
**A.** 1.02 fold enrichment (6-mer frequency, TF over GST control)
